Screens (PubChem)
An excerpt weighted towards active compounds, which were near 13% of everything screened.
Pf growth 96h – inhibits malaria parasite growth, 96 h | Potency, µM (titrated, usually from 28.7 µM), inactives show at the top dose activity change, negative = inhibition, most hits filed as inhibitors | actives 6.9% (n = 320,000) | P. falciparum luciferase reporter growth, 96 h; note: potency is the fitted concentration of half-maximal effect
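Erythrocytes infected with luciferase-expressing P. falciparum were dispensed at 2% hematocrit and 0.05% parasitemia (final), then incubated with compounds 96 hours at 37 C in 5% CO2. Luminescence after detection reagent addition reported growth.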
HCV inh – blocks hepatitis C virus | AID 651820 | Huh7.5.1 HCVcc-Cre infection, luciferase reporter, 44 h | actives 3.4% (n = 340,000) | Potency, µM (series often up to 41.8 µM), without a hit: at the top dose activity change, negative = inhibition, hits mostly inhibitors; note: potency is the fitted concentration of half-maximal effect
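Antiviral activity was scored by luciferase reporter output from cells infected with HCVcc-Cre (~0.5 moi) in presence of compound, 44 h infection period, cells seeded 1,000/well 4 h prior.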
HCMV inh – inhibitors of human cytomegalovirus | HFF cells, HCMV-luciferase reporter, 72 h; active compounds read low | activity change, negative = inhibition, % at 57.5 µM | actives 4.5% (n = 410,000) | AID 1259415; in the data active = activity change below about -60%; inconclusive = no clear call, values can overlap the other calls; inactive = above about -39%
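After 16 h attachment at 37C, HFF cells received test compound and HCMV-luciferase (1 PFU/cell); reporter luminescence read 72 h later, data normalized against buffer-only and known inhibitor Salinomycin.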
Pf growth 48h – inhibits P. falciparum growth in the first generation, 48 h; P. falciparum luciferase growth in erythrocytes, 48 h; Potency, µM (top dose mostly 28.7 µM), without a hit: top-dose activity change, negative = inhibition, most hits filed as inhibitors; actives 5.9% (n = 310,000); note: potency is the fitted concentration of half-maximal effect
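Luciferase-expressing P. falciparum in infected erythrocytes (2% hematocrit, 0.1% parasitemia final) in RPMI 1640/0.5% Albumax were exposed to compound for 48 hours at 37 C, 5% CO2; growth read as luminescence.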
Numbers without * were called inactive; ? = inconclusive; . = no result shown; [ ] = dose if it differs, or a comment. Unless noted, calls come from the whole dose curve; as a rule, active = well fitted inhibition curve with a large enough effect; inconclusive = small, poorly fitted or top-dose-only effect, or another doubt; inactive = no such curve, though single readings can be large or run the other way. % is set by controls: 0 for no effect and ±100 for the full control effect.

SMILES | Pf growth 96h | HCV inh | HCMV inh | Pf growth 48h
Cc1cc(C(=O)Nc2ccc(S(=O)(=O)N3CCCC3)cc2)cs1 | . | -20% | -25 | ?
CCOC(=O)Cc1csc(NC(=O)C(C)c2ccc([N+](=O)[O-])cc2)n1 (configuration not stated) | 23% | -6% | -37 | 9.3µM*
O=C(c1ccc2c(c1)N(Cc1ccccc1F)C(=O)c1ccccc1S2(=O)=O)N1CCC(Cc2ccccc2)CC1 | . | . | 19 | .
CCOC(=O)c1c(-c2ccccc2)csc1NC(=O)c1cc(-c2ccc(C)c(F)c2)on1 | . | . | 1 | .
O=c1cc(-c2cccc(F)c2)[nH]c2ccccc12 | ? | 4%[8.37 µM] | -77* | ?
CCCCCC(=O)Nc1ccc2ccccc2c1 | 83% | -8% | 1 | 66%
COC(=O)C1=C(c2cccc(OCc3ccccc3)c2)C[C@@H]2CC[C@H]1N2C(=O)NCc1ccccc1C(F)(F)F | ? | ? | ? | 4.1µM*
COc1ccc(C(=O)Nc2ccc(S(=O)(=O)N3CCOCC3)cc2)cc1 | . | -22% | -39 | .
O=C(CSc1nnc(-c2cccnc2)o1)Nc1ccc(F)cc1 | . | . | -76* | .
NCc1csc(NC(=O)Nc2cccc(Cl)c2)n1 | . | . | -37 | .
COC(=O)CN1C(=O)C(C)(C)c2cc(S(=O)(=O)NCc3ccc(Cl)cc3)ccc21 | . | . | 9 | .
Cn1c(=O)c(C(=S)NC(=O)C2CC2)c(N)n(Cc2ccccc2)c1=O | 31% | -8% | . | 9.3µM*
CNCCNC[C@H](Cc1cccc2ccccc12)NCCc1ccccc1 | . | ? | -100* | .
CCCn1c(-c2cccc(Br)c2)nc2ccccc21 | . | . | 3 | .
C[C@H]1COC(=O)[C@H](Cc2ccc(F)cc2)C/C=C\C[C@@H](CC(=O)NCCO)C(=O)N1 | . | 0% | 6 | .
O=C(Cn1nc(-c2ccccc2Cl)ccc1=O)Nc1ccccc1-c1ccccc1 | -25% | ? | -64* | -4%
CCOc1cc2sc(N3CCC(C(=O)Nc4ccc(C)cc4C)CC3)nc2cc1Br | . | . | 55 | .
Cc1cccc(CSCc2ccc(C(=O)NC(C)C)o2)c1 | 3.7µM* | 13µM* | 7 | 2%[0.00184 µM]
COC(=O)C1(C(=O)OC)c2ncccc2N(S(=O)(=O)c2ccc(C)cc2)C1CC(=O)c1ccccc1 (configuration not stated) | . | . | -38 | .
Cc1ccc(C(=O)Nc2cc(-c3nc4ncccc4o3)ccc2C)c(C)c1 | . | . | 4 | .
CCCC(=O)Nc1ccc2c(c1)nc(CCN1CCN(c3ccccn3)CC1)n2C | -15% | 16% | -38 | 3%
CCCCn1c(-c2cccnc2)nc2cc3[nH]c(=O)c(C(C)C)nc3cc21 | 10µM* | -19% | 38 | ?
Cc1nc2sc(C#N)c(N)c2c2c1CCCC2 | 12µM* | ? | ? | 25%
NNC(=O)CN1C(c2ccc(Br)cc2)=Nc2ccc(Br)cc2C1c1ccccc1 (configuration not stated) | ? | ? | -7 | 10µM*
Cc1cc(C)c2c(CN3CCC(C)CC3)cc(=O)oc2c1C | -26% | ? | -9 | ?
SMILES | Pf growth 96h | HCV inh | HCMV inh | Pf growth 48h
CC(=O)c1c(C)[nH]c(C(=O)OCCCCN2C(=O)c3ccccc3C2=O)c1C | 3% | 10µM* | . | ?
C[C@H]1[C@@H](OC(=O)CCC(=O)O)OC2OC3(C)CC[C@H]4[C@H](C)CC[C@@H]1[C@@]24OO3 (some centres not stated) | 0.0013µM* | . | . | 0.0019µM*
C=CC(=O)N(CCC)C(c1ccccc1)c1ccccc1OC (configuration not stated) | ? | -12% | -8 | 13µM*
CCC(Sc1ncccc1C(=O)Oc1ccccc1Cl)C(=O)Nc1ccccc1OC (configuration not stated) | . | . | -21 | .
Cn1c(=O)c2[nH]c(COc3ccc(C(C)(C)C)cc3)nc2n(C)c1=O | 34% | 11µM* | . | 4%
CN(C)c1ccc(C(CN)c2c[nH]c3ccccc23)cc1 (configuration not stated) | ? | ? | 57 | 9.3µM*
COc1ccc2c(c1)OC[C@H]1[C@H]2N2C(=O)CN(Cc3ccco3)C(=O)[C@@]2(C)[C@H]1c1ccccc1 | 9.3µM* | ? | 0 | ?
CCN(CC)c1ccc(/C=N/N(c2ccccc2)c2ccccc2)c(O)c1 | 7.4µM* | -3% | -20 | ?
CCOC(=O)Cc1csc(NC(=O)Nc2ccc(Cl)cc2)n1 | ? | 11µM* | 3 | ?
CN(C)c1cccc(C(=O)N2CCC(c3c[nH]c4ccccc34)(c3c[nH]c4ccccc34)CC2)c1 | . | . | 13 | .
COc1ccc(OC)c(N=c2oc3cc(O)ccc3cc2C(N)=O)c1 | 13µM* | ? | 9 | 11%
O=C(COc1ccc(Cl)cc1)Nc1ccc2nc(SCC(=O)N3CCCC3)sc2c1 | . | . | 42 | .
CCc1ccccc1NC(=O)Nc1ccc2c(c1)N(CC)C(=O)c1ccccc1S2 | . | . | -84* | .
CC1CCCN(CCCNC(=O)C2CC(=O)N(CCc3ccccc3)C2)C1 (configuration not stated) | 15µM* | -1% | 10 | -7%
CCOc1ccc(C(=O)NCCS(=O)(=O)N2CCN(c3ccccc3F)CC2)cc1OCC | . | . | -3 | .
COCCn1c(SCC(=O)c2c(N)n(C3CC3)c(=O)[nH]c2=O)nnc1-c1cccc(C)c1 | 8.3µM* | 5% | 0 | 8.3µM*
CCCCCOc1ccc(CSCCNC(=S)Nc2ccccc2)cc1 | 10µM* | ? | -25 | ?
CCCN(Cc1cccs1)C(=O)Nc1cc(C)cc(C)c1 | . | . | 9 | .
Clc1cccc(CNCCCSc2nnnn2-c2ccccc2)c1 | . | . | -4 | .
N#Cc1c(N2CCCCC2)nc(N)c2c(N)nc3c(c12)CC(c1ccccc1)O3 (configuration not stated) | 4.1µM* | -18% | 7 | 5.9µM*
Cc1cccc(NC(=O)C2CCCN(S(=O)(=O)c3c(C)nn(C)c3C)C2)c1 (configuration not stated) | . | -10% | 11 | .
COc1ccc(CNCc2cn(-c3cccc(F)c3)nc2-c2ccc(C)o2)cc1 | -1% | 10µM* | -26 | ?
COc1cccc(CCNC(=O)CCc2nnc(Cc3cc(OC)ccc3OC)o2)c1 | -22% | 4% | -9 | -12%
Cc1cc(C)nc(Nc2ncc(O)n2-c2ccccc2)n1 | ? | 5% | -13 | 41%
CCCCOc1ccc(-c2nn(-c3ccccc3)cc2C2NC(=O)NC(C)=C2C(=O)OCC)cc1 (configuration not stated) | . | . | -39 | .
Cc1ccc(NC(=S)/N=C(\N)Nc2nc(C)c3ccccc3n2)cc1C | 2.3µM* | 11µM* | -35 | 12µM*
Cc1ccc2[nH]c3c(c2c1)CN(C(=O)CN1CCN(C(=O)c2ccco2)CC1)CC3 | ? | . | 7 | -16%
O=C(COc1cccc2c1CCN(Cc1ccccc1F)C2=O)N1CCOCC1 | -41%[1.15 µM] | . | . | 1%
CC(Sc1ccc(Cl)cc1)C(=O)Nc1ccccc1-c1ccccc1 (configuration not stated) | -2% | ? | -39 | 2.3µM*
CCN(CC)c1nc(N)c2c(N)n(-c3ccccc3C)c(=S)c(C#N)c2c1C#N | . | 1% | 12 | 12%
